According to ChEMBL document CHEMBL4888484, “Replenishing the malaria drug discovery pipeline: Screening and hit evaluation of the MMV Hit Generation Library 1 (HGL1) against asexual blood stage Plasmodium falciparum ,using a nano luciferase reporter read-out” (2022):
Among all 4,800 compounds or so, about 420 (8.8%) showed an effect of 50% or more. Only a selection was taken, and strong results are over-represented in it overall.

These compounds were tested on Plasmodium falciparum (assay: Confirmatory screen in NF54 nanoGlo assay, in single point, at 2uM, 72h). Details: timepoint 72 hour.
Format: functional, Erythrocyte

SMILES | % Inhibition
Cc1ccc(N2C(=O)C[C@]3(CC3(c3ccccc3)c3ccccc3)C2=O)cc1 | 66%
Brc1ccc(NCc2[nH]nnc2-c2ccccc2)cc1 | 2%
Cc1cnc(C(=O)N2CCC[C@H]2c2nc(C3CCOCC3)no2)cn1 | 0%
Cc1ccc(-c2csc(NC(=O)c3cccc(C(=O)Nc4nc(-c5ccc(C)cc5C)cs4)n3)n2)c(C)c1 | -1%
CCNC(=O)C[C@H]1CCCCN1C(=O)C1CCN(Cc2csc(C)n2)CC1 | -1%
CCCCC12CN(S(=O)(=O)c3ccccc3)CC(C)(CN(S(=O)(=O)c3ccccc3)C1)C2=O | -5%
Cc1nc2ccnn2cc1C(=O)Nc1ccc(CCC(C)C)cn1 | -5%
Cc1nn(Cc2ccccc2)c2nc(C3CC3)cc(C(=O)N3CCOCC3)c12 | 3%
Cc1nnc([C@@H]2COCCN2Cc2csc(C)c2)o1 | 0%
COc1cccc2nc(C[C@H]3CN(CC(C)C)CC[C@H]3CC(=O)O)[nH]c12 | -9%
CCCn1nc(-n2cnnc2)c(NC(=O)c2ccc3c(c2)OCO3)c1C | -4%
CCC[C@H](NC(=O)c1ccc(Cl)o1)c1nnn[nH]1 | 6%
Cc1cccc(C(=O)N[C@H]2CCN(c3ccccc3)C2=O)c1 | 13%
COCCNC(=O)c1ccc(-n2nc(-c3nnc(C)o3)c(C)c2-c2ccc(OC)cc2)cc1 | 46%
CC1CN(C(=O)Cn2nnc3ccccc3c2=O)CC1N(C)C (stereo not drawn) | -4%
O=C(NC[C@H](O)c1ccc(Cl)s1)c1ccsc1 | 1%
Cc1cc2[nH]ncc2cc1NC(=O)c1ccco1 | -8%
Cc1ccc(NC(=O)c2cc3nccc(-c4ccc(F)cc4)n3n2)nc1 | -7%
COc1ccc(NC(=O)[C@@H](C)C2CCOCC2)cc1 | -6%
COc1cccc([C@H]2CC(=O)Nc3nc(N4CCCCC4)sc32)c1 | 6%
CC(=O)Nc1ccc(C)cc1S(=O)(=O)N1CC=C(c2c(C)n(Cc3ccccc3C)c3ccccc23)CC1 | 91%
CN(C(=O)NC1CCCC1)c1nc2c(s1)CN(Cc1ccccc1)C2=O | -12%
CC(CNC(=O)NCC(O)C1CC1)c1ccc(F)c(F)c1 (stereo not drawn) | 3%
COc1ccc2ccccc2c1C(=O)Nc1ccc(N2CCN(C)CC2)c(Cl)c1 | 5%
Cc1cccc2c(-c3cc(N)nc(N)n3)c[nH]c12 | 85%
CC(C)N(C)CCOC(=O)c1ccccc1Cl | -1%

SMILES | % Inhibition
CC#CCCC(=O)Nc1ccc(OC)cc1 | -5%
COc1ccc(CN2CC[C@@H]3C(=O)NCCCCCCN(Cc4ccncc4)[C@@H]3C2)cc1Cn1ccnc1 | 47%
Cc1ccccc1-c1nc2cc(NS(=O)(=O)c3ccccc3)ccc2o1 | 2%
O=C(Nc1ccc(N2CCn3c(nc4ccccc43)C2)cc1)c1ccc(F)cc1 | 9%
COC(=O)C1(CNC(=O)C2CCC2)CCCCC1 | 1%
COc1cccc(CNCCCN2CCOCC2)c1OCc1ccc(Cl)cc1Cl | -1%
COC(=O)CN(c1ccccc1)S(=O)(=O)c1ccc2nncn2c1 | -1%
c1coc(CNc2nc(Nc3cccc4ccccc34)nc3ccccc23)c1 | 20%
CCOC(=O)C(Nc1cccc(NC(C(=O)OCC)C(=O)OCC)c1)C(=O)OCC | -16%
Cn1cccc1C(=O)NC1CCN(c2ccc(Cl)c(C#N)n2)CC1 | -5%
CCC(=O)Nc1nc2ccc(NS(=O)(=O)Cc3ccccc3)cc2s1 | -5%
O=c1[nH]c2nccnc2c(=O)n1Cc1ccc(F)cc1 | -11%
COc1ccc(N2CCN(C(=O)c3ccc(F)cc3)[C@@H](C)C2=O)cc1 | 5%
COc1ccccc1Nc1c(-c2cccs2)nc2ccccn12 | -2%
Cc1nc(Cn2nnc(NC(=O)c3cccc(F)c3)c2C)no1 | 1%
c1ccc2oc(N3CCCCCCC3)nc2c1 | -5%
CN1CCC2C(CCN2C(=O)Nc2ccc(Cl)c(C(F)(F)F)c2)C1 (stereo not drawn) | 2%
O=C(c1ccccc1Cl)N1CCC[C@H](n2cnc3ccccc3c2=O)C1 | 18%
COc1cccc(C(=O)Nc2noc(-c3cccc(OC)c3)c2-c2ccc(Cl)cc2)c1 | -11%
Cc1c(-c2nn(-c3nc(C4CC4)cc(C(F)(F)F)n3)c(-c3cnn(C)c3C)c2Cl)cnn1C | 69%
CC1(C)C(=O)NCCN1C(=O)c1cccc2ccccc12 | 5%
CCn1c(C)c(C)c2cc(C(=O)Nc3cccc(S(=O)(=O)N4CCOCC4)c3)ccc21 | 0%
CCc1nn(C)cc1CN(Cc1cccc(O)c1)C1CCC(O)CC1 (stereo not drawn) | -3%
O=C(Cc1c[nH]c2ccccc12)N[C@H]1CCS(=O)(=O)C1 | -4%
CC(C)(C)c1ccc(C(=O)N[C@H]2C[C@@H]3CC[C@H]2C3)cc1 | 8%
CC(C)c1ccc2ncnc(N[C@H]3CCc4[nH]cnc4C3)c2c1 | 97%

SMILES | % Inhibition
c1ccc(-c2cn[nH]c2N2CCNCC2)cc1 | -7%
COc1cc(CNCCN2CCOCC2)ccc1OCc1cccc(C)c1 | -2%
COc1ccccc1CNCCNC(=O)c1ccncc1 | 8%
CN(C)C(=O)NCCc1ncc(C(F)(F)F)cc1Cl | -5%
Cn1c2cn(-c3ccc(F)cc3)c(-c3ccccc3)c2c(=O)n1-c1ccccc1 | -1%
C[C@@H](CNc1ncc(C(=O)N2CCOCC2)cc1Cl)c1nncn1C | -12%
COc1ccc2c(O)cc(-c3ccccc3)nc2c1 | -2%
COc1ccc(-c2cc3ncc(C(=O)c4cc(Cl)ccc4O)cn3n2)cc1 | 72%
CCC[C@]1(C)NC(=O)N(c2csc(-c3ccccc3)n2)C1=O | -3%
COc1ccc(OC)c(CN2C(=O)c3cc4c(OC)ccc(OC)c4n3C[C@]2(C(=O)NC2CCCCCC2)c2ccccc2)c1 | 18%
Cc1cc(F)ccc1CS(=O)(=O)N1CCC(CN2CCOCC2)CC1 | -8%
CCN(CC)CC(O)COc1c(Br)cc(C(C)(C)c2cc(Br)c(OCC(O)CN(CC)CC)c(Br)c2)cc1Br (stereo not drawn) | 99%
CCC(=O)Nc1nc2c(OC)cc(NS(=O)(=O)c3c(C)noc3C)cc2s1 | -4%
CC(Oc1ccc2c(c1)C(c1ccccc1)N(Cc1ccccc1F)CC2)C(=O)NC1CC1 (stereo not drawn) | 56%
CN(c1ccc(Cl)cn1)S(=O)(=O)c1ccc2ncccc2c1 | -22%
Cc1cc(NC(=O)c2occc2-c2ccccc2)sn1 | -2%
COCCCN1CC(=O)N[C@@H]2CN(C(=O)CCc3cccnc3)CC[C@@H]2OCc2cccc(c2)Oc2cc(ccc2OC)C1 | 14%
Nc1ncc(C(=O)N2CCC3(CCCCCC3)C2)s1 | 98%
c1nc2nc[nH]c(NC3CCCCC3)c-2n1 | 10%
COc1cc(C)c2[nH]c3c(c(=O)c2c1)CN(CC(=O)Nc1ccc(F)c(C)c1)CC3 | 14%
CN(CC(=O)N(C)C1CCC(c2ccccc2)CC1)c1cnccn1 (stereo not drawn) | -8%
Cc1cc2nc(C)c(=O)n(CCC(=O)NCCCN(C)C3CCCCC3)c2cc1C | 0%
Cc1ccc(-c2n[nH]c(NC(=O)Nc3ccc(F)c(S(=O)(=O)NC4CC4)c3)c2C)o1 | -9%
CN(Cc1ccccc1)c1nc2ncn(CC(=O)NC3CCCCC3)c(=O)c2s1 | -17%
Cc1ccc(S(=O)(=O)N2CCN(C(=O)c3cc(C4CC4)nc4c3c(C)nn4C(C)C)CC2)cc1 | -1%
O=C(NOCc1ccc(F)cc1)NC1CCCCC1 | -5%

SMILES | % Inhibition
O=C(NCCN1CCCCC1)c1n[nH]c2c1CCc1ccccc1-2 | 1%
COc1ccc(CNC(=O)c2ccc(N3C(=O)[C@@H]4Cc5c([nH]c6ccccc56)C(c5cccc(OC)c5)N4C3=O)cc2)cc1 (stereo partly drawn) | 49%
CN(c1nc2c(cnn2C)c(=O)[nH]1)C1CCCC1c1ccc(C(F)(F)F)cc1 (stereo not drawn) | 6%
Cc1cc(Cn2cc(C(c3ccccc3)c3ccccc3)nn2)no1 | -3%
COc1ccc(N2CCN(Cc3c(O)nc(O)c(C#N)c3C)CC2)cc1 | -3%
COc1ccc(-c2noc(Cn3c(=O)c4ccccc4n(CC(=O)Nc4cc(C)ccc4C)c3=O)n2)cc1 | 0%
CC1(C)C2OCCCC2C1(N)C(=O)Nc1cn[nH]c1 (stereo not drawn) | 4%
CC1CCC(C)(NC(=O)Nc2ccn(C(C)C)n2)CC1 (stereo not drawn) | -11%
c1ccc2c(c1)ccc1oc(-c3ccn[nH]3)cc12 | -5%
CC(C)CN1C(=O)CC[C@@H](C(=O)NCCCOC(C)C)[C@@H]1c1cccnc1 | -13%
Cc1ccc(S(=O)(=O)Nc2c(S(=O)(=O)c3ccc(C)cc3)c3nc4ccccc4nc3n2CCC(C)C)cc1 | 98%
Cc1ccc(-c2nc3ncccn3c2Nc2ccc3c(c2)OCCO3)o1 | -8%
Cc1cc(C)n(-c2nc(Nc3ccc(Cl)cc3)nc(Nc3ccc(Cl)cc3)n2)n1 | 82%
Cc1csc(C(C)(C)NC(=O)NCCC2=CCCC2)n1 | -3%
Fc1cnc(OC2Cc3ccccc3C2)nc1 | 57%
COc1ccc(Oc2c(CN(CC3CC3)C(=O)c3ccccc3)c(-c3ccccc3)nn2C)cc1 | 2%
Cn1c(Cc2n[n+]3c(-c4ccccc4)cc(-c4ccccc4)nc3n2C)n[n+]2c(-c3ccccc3)cc(-c3ccccc3)nc12 | 99%
COc1ccc(-n2c(C)nn(Cc3ccccc3)c2=O)cc1 | -11%
O=S(=O)(N[C@H](c1nccs1)C1CC1)c1c(F)cccc1Cl | 0%
O=C(Cn1cnc2ccc(Cl)cc2c1=O)NCc1ccc2c(c1)OCO2 | -5%
CC1CCC(NC(=O)C(c2ccccc2)c2ccccc2)CC1 (stereo not drawn) | 10%
O=C(Nc1cc(-c2onc3c2CCCC3)cc(C(F)(F)F)c1)c1cncc(Br)c1 | 95%
Cc1nn(C)c(C)c1-c1cc(C(=O)Nc2sc3c(c2C#N)CCCC3)c2ccccc2n1 | -13%
O=C(Nc1ccccc1)c1cccc(CN2CCN3CCOC[C@@H]3C2)c1 | -5%
Cc1nnc(NC(=O)c2cc(N3CCCC3)ncn2)s1 | 14%
